# Screening results from PubChem.
# DT40 TDP1 no CPT: qHTS for Inhibitors of human tyrosyl-DNA phosphodiesterase 1 (TDP1): qHTS in cells in absence of CPT. AID 686978, 2013. DT40 Tdp1-/- hTDP1 cells, no CPT, ATP luminescence, 48 h. Potency, µM (top dose mostly 46.2 µM), inactives show top-dose activity change, negative = growth inhibition, usual class: inhibitors. hit rate 15% among 420,000; note: potency is the fitted concentration of half-maximal effect; nearly all actives have a fitted effect of over 55% in size
#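 Luminescent ATP content (CellTiter-Glo) served as the growth readout. Knockout chicken DT40 cells expressing human TDP1 were exposed to compounds without camptothecin for a minimum 48 hr at 37 °C.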
# Six1-Eya2 blk: qHTS Assay for Inhibitors of the Six1/Eya2 Interaction; Homeobox protein SIX1 (Homo sapiens) + Protein phosphatase EYA2 (Homo sapiens), …; AlphaScreen GST-Six1/His-Eya2 binding, biochemical; hits give low values; activity change, % (no concentration beside the values); hit rate 0.56% among 360,000; in the data active = activity change below about -65%; inconclusive = mostly about -30% to -63%
#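 AlphaScreen luminescence read after one hour at 37 °C in darkness. Pin-transferred compounds met GST-Six1 and His-Eya2 protein (5X stock 250 nM/500 nM) plus glutathione donor and Ni-chelate acceptor beads (5X, 50 ug/mL).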
# TDP1 cell CPT: qHTS for Inhibitors of human tyrosyl-DNA phosphodiesterase 1 (TDP1): qHTS in cells in presence of CPT. Potency, µM (titrated, usually from 46.2 µM), inactives show at the highest dose activity change, negative = growth inhibition, most hits filed as inhibitors. hit rate 12% among 420,000. chicken DT40 Tdp1-/-;hTDP1 cells + 20 nM CPT, ATP luminescence, 48 h; note: potency is the fitted concentration of half-maximal effect; nearly all actives have a fitted effect of over 55% in size
#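 Cell growth measured by CellTiter-Glo luminescence after a minimum 48 h, 37 C compound exposure with 20 nM CPT in Tdp1-knockout DT40 cells stably expressing hTDP1, seeded 400/well; qHTS titration format.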
# IL-1B inflam inh: qHTS for Inhibitors of Inflammasome Signaling: IL-1-beta AlphaLISA Primary Screen; AID 743279, 2014; activity change, % at 57.5 µM; hit rate 4.7% among 360,000; THP-1 LPS/ATP IL-1B secretion, AlphaLISA, 16 h; hits give low values; in the data active = activity change below about -50%; inconclusive = mostly about -30% to -49%
#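 Secreted IL-1B measured by AlphaLISA bead assay after 16 h compound exposure of THP-1 cells; compounds (final up to 57.5 uM) added 1 h before LPS (250 ng/mL) and ATP (1.25 mM) stimulation; lower signal means less secretion.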
# TDP1 block: qHTS Assay for Inhibitors of Tyrosyl-DNA Phosphodiesterase (TDP1); Tyrosyl-DNA phosphodiesterase 1 (Homo sapiens), Q9NUW8; recombinant TDP1, AlphaScreen DNA substrate cleavage; Potency, µM (doses to about 130 µM), for the others: top-dose activity change, negative = inhibition, most hits filed as inhibitors; hit rate 0.28% among 350,000; note: potency is the fitted concentration of half-maximal effect; nearly all actives have a fitted effect of over 40% in size
# Target sequence (Q9NUW8 whole entry, looked up): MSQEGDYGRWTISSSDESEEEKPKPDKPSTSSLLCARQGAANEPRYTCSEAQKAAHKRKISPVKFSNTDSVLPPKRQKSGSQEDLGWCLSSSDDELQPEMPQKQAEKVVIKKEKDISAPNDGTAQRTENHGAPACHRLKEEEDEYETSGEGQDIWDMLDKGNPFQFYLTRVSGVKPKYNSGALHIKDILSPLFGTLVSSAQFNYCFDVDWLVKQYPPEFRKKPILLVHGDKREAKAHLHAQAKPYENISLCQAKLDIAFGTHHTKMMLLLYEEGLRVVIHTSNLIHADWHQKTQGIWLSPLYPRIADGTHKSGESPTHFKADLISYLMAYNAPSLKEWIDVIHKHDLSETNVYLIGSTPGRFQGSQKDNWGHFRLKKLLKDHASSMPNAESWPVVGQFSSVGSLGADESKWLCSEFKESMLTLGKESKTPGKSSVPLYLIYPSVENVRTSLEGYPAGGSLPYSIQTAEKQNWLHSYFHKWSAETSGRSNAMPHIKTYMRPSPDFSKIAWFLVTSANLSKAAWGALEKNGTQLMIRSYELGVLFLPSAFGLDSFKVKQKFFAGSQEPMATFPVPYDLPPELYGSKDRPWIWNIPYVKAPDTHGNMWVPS
#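 AlphaScreen read-out: signal falls as enzyme removes the 3' tyrosine-FITC from a 5'-biotinylated DNA oligo (15 nM, 5 min, RT). Enzyme was E. coli-made recombinant Tdp1 at 1 nM, exposed to compound for 15 min beforehand; beads 10 ug/ml, 10 min.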
# CtBP-E1A inh: qHTS Assay for Inhibitors of the CtBP/E1A Interaction | activity change, % (test concentration not listed) | AID 651724, 2012 | hit rate 0.49% among 340,000 | CtBP / adenovirus E1A interaction (AlphaScreen) | AlphaScreen GST-E1A/His-CtBP binding, 1536-well; hits give low values; in the data active = activity change below about -65%; inconclusive = mostly about -30% to -63%
#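 Protein mix (5X: 125 nM each GST-E1A, His-CtBP) was incubated with pinned compound 2 h at 37 deg C in dark, in 50 mM Tris pH 8.0 buffer with 300 mM NaCl. Glutathione donor and nickel acceptor beads followed; AlphaScreen signal read after 1 h.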
# * hit, by the source's call; u = inconclusive; x = no result shown; ! = not active in a repeat; [ ] = remark or other dose. In the library only some 18% were active in any assay of this set; here they are far more common. Unless noted, calls come from the whole dose curve; as a rule, active = well fitted curve in the direction sought with a large enough effect; inconclusive = small, poorly fitted or top-dose-only effect, or another doubt; inactive = no such curve, though single readings can be large; an effect the other way counts as inactive or inconclusive. % is set by controls: 0 for no effect and ±100 for the full control effect.
SMILES,DT40 TDP1 no CPT,Six1-Eya2 blk,TDP1 cell CPT,IL-1B inflam inh,TDP1 block,CtBP-E1A inh
COc1ccc(N2C(=O)CC(N3CCC(n4c(=O)[nH]c5ccccc54)CC3)C2=O)cc1 (centres undefined),u,-2.8,u,30.9,-0.7%,4.4
CN1C[C@@H](CO)C=C2c3cccc4[nH]cc(c34)CC21 (some centres undefined),-24.0%,x,10.2%,x,9.7%,x
NCCCP(=O)(O)O,x,x,x,x,-11.8%[56.1 µM],x
COc1ccc(-n2c(CNCCc3ccc(C)cc3)nc3ccccc3c2=O)cc1,u,1.7,u,-4.2,x,-0.1
CCC(c1nnnn1Cc1ccccc1)N1CCC(n2c(=O)[nH]c3ccccc32)CC1 (centres undefined),4.61µM*,4.8,5.8µM*,-5.1,x,-3.1
Cc1ccc(C)c(CN2CCC(n3nnc4cc(F)ccc43)CC2)c1,u,-3.7,u,-23.4,7.1%,-2.3
NC1C=CC=C(C(=O)O)C1 (centres undefined),-1.4%,7.3,-3.9%,-14.7,3.98µM*!,-6.6
N#CCCn1cc(C(=O)Nc2ccc([N+](=O)[O-])cc2)c(-c2ccccc2)n1,-11.5%,-7.0,-5.6%,12.1,x,x
Cc1nc(-c2cccc(CN(C)C(=O)Oc3ccc([N+](=O)[O-])cc3)c2)no1,16.4µM*,-4.7,u,-7.4,x,-10.2
CN=C1CN=C(c2ccc[nH]2)c2cc(Cl)ccc2N1,0.112µM*,x,0.0794µM*,x,x,x
Cc1ccccc1C1=NCC(=O)N(CC(=O)NCc2ccco2)c2sc3c(c21)CCCC3,22.4µM*,-5.0,16.4µM*,-70.6*,-4.4%,11.1
C=C1CCC(O)C/C1=C/C=C1\CCC[C@]2(C)[C@@H]([C@H](C)CCCC(C)C)CC[C@@H]12 (some centres undefined),x,x,x,x,11.5%,x
Cc1ccc(S(=O)(=O)Nc2cc(C(=O)N3CCC4(CC3)OCCO4)ccc2N2CCCCC2)cc1,u,-10.5,u,0.0,3.9%,-4.3
CC1CCN(C(=O)Cn2c3ccccc3c3nc4n(c(=O)c32)CCCS4)CC1,u,-0.3,23.1µM*,19.1,4.3%,6.9
CCOC(=O)c1c(-n2c(C)cc(/C=C3/C(=O)NC(=O)N(CC)C3=O)c2C)sc2c1CCCC2,u,1.0,16.4µM*,6.0,x,1.9
Cc1cc(/C=C2/C(=O)NC(=O)N(Cc3ccco3)C2=O)c(C)n1-c1ccccc1,-29.6%,-10.5,1.0%,7.7,2.7%,2.7
O=C1C=C2C=C[C@@H]3C[C@@]2(O1)[C@H]1CCCCN31,7.5µM*,x,11.9µM*,x,8.2%,x
COc1ccc2c(c1)C1OCCNC1CC2 (centres undefined),-9.3%,0.1,-8.0%,4.5,x,5.0
O=[N+]([O-])c1ccc(S(=O)(=O)NN=C2CCCCC2)cc1,u,9.2,-37.1%,-18.4,x,-23.6
C[C@@H]1CN([C@@H](C)CO)C(=O)CCCn2nncc2CO[C@@H]1CN(C)C(=O)Oc1cccc2ccccc12,0.581µM*,-0.5,0.517µM*,5.9,x,5.0
CCCc1nc2ccccc2c(=O)n1-c1cccc(OC)c1,u,1.1,18.4µM*,-15.3,4.0%,7.3
CCc1ccc(-n2c(SC(CC)C(=O)N(CC)CC)nc3n[nH]c(C)c3c2=N)cc1 (centres undefined),2.59µM*,x,2.59µM*,x,2.8%,x
O=c1oc2ccccc2c(O)c1Cc1c(O)c2ccccc2oc1=O,-7.6%[21.1 µM],x,-4.2%[21.1 µM],x,9.6%[56.1 µM],x
CCc1ccc2nc(N3CCC(C(=O)N4CCC5(CC4)OCCO5)CC3)sc2c1,16.4µM*,0.9,11.6µM*,-24.7,6.2%,-7.9
Cc1cccc(-n2c(/C=C\c3cccc(Br)c3)nc3ccccc3c2=O)c1,u,x,u,x,5.2%,x
SMILES,DT40 TDP1 no CPT,Six1-Eya2 blk,TDP1 cell CPT,IL-1B inflam inh,TDP1 block,CtBP-E1A inh
Clc1cc(I)cc(Cl)c1NC1=NCCN1,-4.7%,-0.6,-4.0%,5.8,10.4%[56.1 µM],-2.3
COc1ccc2nc(-c3ccc(CN4CCC(n5c(=O)[nH]c6ccccc65)CC4)cc3)c(-c3ccccc3)nc2c1,14.6µM*,-18.5,18.4µM*,-60.6*,x,-0.7
O=c1[nH]c(=O)n(Cc2ccco2)c(O)c1C=NCc1ccc2c(c1)OCO2,-20.0%,-3.4,-27.0%,10.4,3.9%,-2.7
CCC1(CCO)C(=O)NC(=S)NC1=O,-4.9%,1.4,8.2%,2.5,x,-3.7
CSc1nnc(C2CCNCC2)n1C,-3.4%,5.6,1.3%,0.0,7.8%,-0.1
CCCOP(=O)(OCCC)C(Nc1cccc(C(F)(F)F)c1)c1ccc(C)cc1 (centres undefined),23.1µM*,5.1,u,-2.0,1.0%,10.9
CCn1c(P(C)(=O)O)nc2ccccc21,-20.4%,6.0,-7.2%,11.3,2.6%,2.0
CCCCn1nnnc1C(C1CC1)N1CCC(n2c(=O)[nH]c3ccccc32)CC1 (centres undefined),u,5.2,u,-15.1,x,-1.3
C[C@]12CCC3C(CC[C@H]4C[C@H](O)[C@H](O)C[C@]34C)C1CC[C@@H]2O (some centres undefined),u,6.9,20.6µM*,13.8,x,-1.2
CC(C)CN1CC2(CCN(C(=O)c3ccncc3)CC2)C1,3.8%,x,-15.4%,x,x,x
CC1=C2[C@@H]3OC(=O)[C@@H](C)[C@@H]3CC[C@]2(C)C=CC1=O,x,x,x,x,11.8%[21 µM],x
COc1ccc(Cn2c(N)c(C(=O)NCc3ccco3)c3nc4ccccc4nc32)cc1,u,17.0,u,u,-6.4%,16.4
Cc1ccccc1-c1nc(CS(=O)CC(=O)N2CCC3(CC2)OCCO3)c(C)o1 (centres undefined),-1.0%,4.4,-1.3%,8.5,-11.3%,4.4
CC(C)C[C@H](NC(=O)[C@H](Cc1ccccc1)NC(=O)CNC(=O)[C@H](CO)NC(=O)[C@@H](N)Cc1ccc(O)cc1)C(=O)N[C@H](C(=O)O)[C@H](C)O,2.0%[4.12 µM],x,-1.9%[4.12 µM],x,6.1%,x
CCC1(c2cccc(O)c2)CCCCN(C)C1 (centres undefined),-18.1%,5.5,u,-13.3,x,0.0
CCOc1ccc(N2CC(c3nc4ccccc4n3CCC3CCCCC3)CC2=O)cc1 (centres undefined),5.17µM*,x,7.31µM*,x,4.9%,x
CCOP(=O)(OCC)C(O)c1cccc([N+](=O)[O-])c1 (centres undefined),24.9%,4.5,2.4%,43.7,6.3%,6.6
Cc1ccc(NC(=O)CN2C(=O)CN=C(c3ccccc3)c3cc(Cl)ccc32)cc1,u,-3.7,u,-65.6*,-5.9%,-26.3
